MITF TRPM1 HTS = activators of MITF-driven TRPM1 promoter reporter, primary screen, cell-based, SK-MEL-5, luciferase, single point | SK-MEL-5 TRPM1-promoter luciferase, 24 h; % of positive control, neutral wells = 0 | activation, % at 12.5 µM | 300,000 compounds, 0.75% hits;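 active means mean activation of at least 80% with every replicate also reaching 80%; inconclusive means mean reaches 80% but some replicate falls short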
HIV Env fusion = inhibitors of HIV-1 Env-driven cell-cell fusion, primary screen, HeLa-JRFL effector, CEM21 target cells, luciferase; inhibition, % at 12.3 µM; 360,000 compounds, 1.1% hits;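 active means mean replicate inhibition score of at least 50 and every replicate individually at or above 50; inconclusive means only one of the two criteria met; inactive means mean below 50 and not all replicates reaching 50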
miR-122 sensor = miR-122 Renilla sensor signal increase in Huh7, primary screen, miR-122 inhibitor project, cell-based, single point, plate reader; Huh7 miR-122 Renilla luciferase sensor, 48 h; neutral wells = 0, positive control = 100; activation (reporter increase), % at 12.5 µM; 340,000 compounds, 0.3% hits; AID 602342, 2012;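 active means mean replicate activation score at least 90 and every replicate individually at or above 90; inconclusive means only one of the two criteria met; inactive means neither criterion met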;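 further: higher luciferase means less miR-122 activity so hits act as miR-122 inhibitors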
esBAF inh = Bmi1 luciferase reporter increase in mESCs, primary screen, esBAF inhibitor project, mouse ES cells, Bmi1 luciferase knock-in, single point; 24 h; 100% = twice the neutral-well signal; reporter increase, % at 12.5 µM; 350,000 compounds, 2% hits; in the data active means activation above about 40%; inconclusive means no clear call, values can overlap the other calls;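 further: a rise in the Bmi1 reporter signal indicates esBAF inhibition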
Wnt act = Wnt/beta-catenin pathway activators, primary screen, cell-based, plate reader, single point. Wnt/beta-catenin reporter cell assay, activator. activation, % at 9.35 µM. 300,000 compounds, 1.2% hits; in the data active means activation above about 30%, passing the limit was not always enough; inconclusive means no clear call, values can overlap the other calls
Each line names hits and unclear results; the compound was inactive in the other large screens; [ ] = remark or other dose. Compounds with a hit are over-represented: about 3.4% of the library has one in this group of screens.

N#C/C(=C/c1ccc(N2CCCCC2)o1)C(=O)Nc1ccc(Cl)cc1	esBAF inh 60 (no result: Wnt act)
CCCNC(=O)C[C@@H]1C[C@H]2c3cc(NC(=O)Cc4ccncc4)ccc3O[C@H]2[C@@H](CO)O1	HIV Env fusion 93[16.7 µM] (no result: MITF TRPM1 HTS, Wnt act)
COc1ccc(S(=O)(=O)N2CCCCN3[C@H](CO)[C@@H](c4ccc(C#CC5CC5)cc4)[C@@H]3C2)cc1	none (no result: MITF TRPM1 HTS, HIV Env fusion, esBAF inh, Wnt act)
Cc1nc2ccc(Cl)cc2nc(C)/c1=N\O	none (no result: HIV Env fusion, Wnt act)
O=C(Nc1cccc(F)c1)N1C[C@H]2[C@@H](c3ccccc31)[C@@H](CO)N2C(=O)Cc1ccccc1	none (no result: MITF TRPM1 HTS, HIV Env fusion, Wnt act)
COc1cccc(NC(=O)c2ccccc2F)c1	MITF TRPM1 HTS 86.6, Wnt act inconclusive
CCOc1ccc2nc(SCC(=O)c3ccc(Cl)s3)sc2c1	none (no result: HIV Env fusion, esBAF inh, Wnt act)
COc1ccc(S(=O)(=O)N[C@@H]2CC[C@H](CC(=O)N3CCN(c4ccccc4)CC3)O[C@@H]2CO)cc1	none (no result: MITF TRPM1 HTS, miR-122 sensor, Wnt act)
COc1ccc2nc(N(CCN(C)C)C(=O)c3ccc4ncsc4c3)sc2c1	esBAF inh 80.6, Wnt act inconclusive (no result: MITF TRPM1 HTS)
COc1cccc2c1OC1(CCN(C(C)C)CC1)N1N=C(c3cccnc3)CC21 (stereo unspecified)	Wnt act 34 (no result: MITF TRPM1 HTS, esBAF inh)
CCCNC(=O)C[C@H]1C[C@H]2c3cc(NC(=O)CN(C)C)ccc3O[C@H]2[C@H](CO)O1	HIV Env fusion 89[16.7 µM] (no result: MITF TRPM1 HTS, Wnt act)
CC12CCC(=O)N1C(C(=O)Nc1nc3ccc(S(C)(=O)=O)cc3s1)CS2 (stereo unspecified)	HIV Env fusion 55 (no result: miR-122 sensor)
COc1cc2c(c(OC)c1OC)[C@@]1(c3ccccc3)CCCC[C@H]1[C@@H]2NC(=O)C(F)(F)F	HIV Env fusion 87 (no result: MITF TRPM1 HTS, miR-122 sensor, esBAF inh)
Cc1ccc(S(=O)(=O)NC[C@H]2CC[C@@H]3[C@@H](CN3Cc3cc(-c4ccccc4)on3)O2)cc1	none (no result: MITF TRPM1 HTS, miR-122 sensor, esBAF inh, Wnt act)
CC1(C)NC(=O)N(CCOCCOc2ccc3ccccc3c2Br)C1=O	esBAF inh inconclusive
O=C(C[C@@H]1C=C[C@H](NC(=O)Nc2ccc3c(c2)OCO3)[C@@H](CO)O1)NCc1ccc(Cl)cc1	none (no result: MITF TRPM1 HTS, miR-122 sensor, Wnt act)
CC(C)(C)OC(=O)NNC(=O)c1cccs1	none (no result: esBAF inh)
CCOC(=O)C(C(C)=O)c1c(Br)c(O)c(O)c2c(C(=O)c3ccc(C)cc3)coc12 (stereo unspecified)	HIV Env fusion 108.2 (no result: Wnt act)
CC(=O)c1sc(N/N=C\c2ccc(Br)cc2)nc1C	MITF TRPM1 HTS 118.6 (no result: miR-122 sensor, esBAF inh)
C[C@H]1CN([C@@H](C)CO)S(=O)(=O)c2ccc(C#Cc3ccccc3)cc2O[C@H]1CN(C)C(=O)CN(C)C	none (no result: MITF TRPM1 HTS, Wnt act)
Cc1cc(Nc2cccc(C(F)(F)F)c2)cc(=O)n1-c1cccc(C(F)(F)F)c1	HIV Env fusion 67 (no result: MITF TRPM1 HTS, miR-122 sensor, esBAF inh)
CO[C@@H](CN(C)S(=O)(=O)c1ccc(C)cc1)[C@H](C)CN(Cc1ccccc1Cl)[C@@H](C)CO	none (no result: MITF TRPM1 HTS, HIV Env fusion, miR-122 sensor, Wnt act)
Cc1cc(/C=N/NC(=O)c2ccccc2F)c(C)n1-c1ccccc1	MITF TRPM1 HTS 97, Wnt act 52 (no result: miR-122 sensor, esBAF inh)
COc1ccc(C(=O)N=c2sc3c(C)ccc(OC)c3n2C)cc1OC	MITF TRPM1 HTS 99, Wnt act inconclusive
Cc1cc(=O)oc2cc(NC(=O)c3cc(F)ccc3F)ccc12	esBAF inh 53, Wnt act 44 (no result: HIV Env fusion)
O=C(Nc1ccccc1C(F)(F)F)Nc1cccc2ccccc12	none (no result: Wnt act)
CN1CCN(C(=O)[C@@H]2[C@@H](CO)[C@@H]3Cn4c(cccc4=O)[C@H]2N3S(=O)(=O)c2ccccc2F)CC1	none (no result: MITF TRPM1 HTS, HIV Env fusion, Wnt act)
O=C1CC(c2ccccc2)Oc2cc(O)cc(O)c21 (stereo unspecified)	esBAF inh 60 (no result: MITF TRPM1 HTS, HIV Env fusion)
CCCCN(C(C)=O)c1ccc2c(c1)C1CC2CCN1C(=O)OCc1ccccc1 (stereo unspecified)	HIV Env fusion 62.9
COc1cccc(C(=O)NC(=O)Nc2cc(C)on2)c1	MITF TRPM1 HTS 105, esBAF inh 56
CCCN1C[C@H](C)[C@H](OC)CN(C)C(=O)c2cc(NC(=O)C3CCC3)ccc2OC[C@@H]1C	none (no result: MITF TRPM1 HTS, Wnt act)
COc1ccc(C(=O)OCC(=O)c2c[nH]c3ccccc23)c(OC)c1	esBAF inh 75, Wnt act 36
Cc1ccccc1Nc1nc(N)nc(COC(=O)c2ccc(O)cc2)n1	none (no result: miR-122 sensor, esBAF inh)
COCCn1c(SCC(=O)Nc2ccc(NC(C)=O)cc2)nc2ccccc2c1=O	none (no result: miR-122 sensor)
O=[N+]([O-])c1ccc2nc(-c3cccnc3)[nH]c2c1	none
CCn1c(COc2ccccc2)nc2ccccc21	esBAF inh 58.0 (no result: HIV Env fusion)
CN(C)c1ccc(C(=O)N=c2sccn2C)cc1[N+](=O)[O-]	esBAF inh 56.0
COc1ccc(CC(=O)c2ccc(O)cc2O)cc1	none (no result: HIV Env fusion)
CCOC(=O)c1c(CSc2ccc(C)cc2)n(C)c2cc(Br)c(O)c(CN(C)C)c12	HIV Env fusion 87
COc1ccc(S(=O)(=O)Nc2ccc(C(F)(F)F)cc2)cc1OC	miR-122 sensor 128 (no result: MITF TRPM1 HTS)
COc1cccc(NC(=O)CNC(=O)N2CC(=O)Nc3ccccc32)c1	esBAF inh 44
Cc1ccc(-c2c(C)sc(=NC(=O)c3ccco3)n2C)cc1	MITF TRPM1 HTS 100, esBAF inh 57 (no result: HIV Env fusion, Wnt act)
O=C(C[C@H]1CC[C@H](NC(=O)c2cccc(F)c2)[C@@H](CO)O1)NCc1ccc(Oc2ccccc2)cc1	none (no result: MITF TRPM1 HTS, miR-122 sensor, Wnt act)
COc1ccc(S(=O)(=O)N(C)C[C@H]2Oc3cc(Br)ccc3S(=O)(=O)N([C@H](C)CO)C[C@H]2C)cc1	HIV Env fusion inconclusive (no result: MITF TRPM1 HTS)
CC(=O)Nc1cccc(-c2csc(Nc3ccc(C)cn3)n2)c1	MITF TRPM1 HTS 119 (no result: esBAF inh, Wnt act)
COc1c(C)cccc1C(=O)Nc1ccc(N2CCOCC2)c(Cl)c1	MITF TRPM1 HTS 88.9, esBAF inh 58.5 (no result: HIV Env fusion, Wnt act)
CO[C@@H]1CN(C)C(=O)c2cc(NC(=O)NC(C)C)ccc2OC[C@H](C)N(C(=O)C2CCC2)C[C@@H]1C	none (no result: MITF TRPM1 HTS, miR-122 sensor, Wnt act)
COc1ccc(CCNC(=O)C2CCN(Cc3nc(-c4ccccc4F)oc3C)CC2)cc1OC	none
CC(C)C(O)C1CCN(Cc2nc(-c3cccs3)no2)CC1 (stereo unspecified)	esBAF inh 58
C[C@@H]1CN([C@@H](C)CO)C(=O)c2cc(N(C)C)ccc2O[C@@H](C)CCCCO[C@H]1CN(C)C(=O)C1CCCCC1	none (no result: MITF TRPM1 HTS, Wnt act)
C[C@H](O)C#Cc1ccc2c(c1)O[C@@H](CN(C)C(=O)C1CC1)[C@H](C)CN([C@@H](C)CO)S2(=O)=O	none (no result: MITF TRPM1 HTS, Wnt act)
CO[C@H]1CN(C)C(=O)c2cc(NC(C)=O)ccc2OC[C@H](C)N(Cc2cncnc2)C[C@@H]1C	none (no result: MITF TRPM1 HTS, Wnt act)
CCc1nnc(NC(=O)c2ccc3ncsc3c2)s1	Wnt act 34.4
O=C(Nc1nnc(SCc2ccc(F)cc2)s1)C1=COCCO1	esBAF inh 48
O=C(Nc1ccccc1Cl)c1cc(C2CCCN(C(=O)CCc3ccccc3)C2)on1 (stereo unspecified)	none (no result: MITF TRPM1 HTS)
CC1CCN(S(=O)(=O)N2CCC(C(=O)NCCc3ccccc3)CC2)CC1	miR-122 sensor 143
CC(=O)Nc1sc2c(c1C(c1ccc(F)cc1)N1CCOCC1)CCCC2 (stereo unspecified)	HIV Env fusion 90.3
Cc1ccc2[nH]c3c(c2c1)CN(C(=O)CN1c2ccc(F)cc2CCC1C)CC3 (stereo unspecified)	HIV Env fusion 59.7 (no result: Wnt act)
O=C(Nc1ccc(Cl)cc1)OCCn1nnnc1C(c1ccccc1Cl)N1CCOCC1 (stereo unspecified)	HIV Env fusion 113 (no result: MITF TRPM1 HTS, Wnt act)
CC(C)OC(=O)CSc1nnc(C2CCCCC2)n1N	Wnt act 42 (no result: MITF TRPM1 HTS, esBAF inh)

Compound activity (PubChem)
